Bioassay records as filed in PubChem BioAssay.
TexasRed fluor – Total Fluorescence Counterscreen for Inhibitors of the Interaction of Thyroid Hormone Receptor and Steroid Receptor Coregulator 2. TRb/SRC2 Texas Red total fluorescence interference. AID 1479, 2009. Potency, µM (doses to about 106 µM), for the others: at the highest dose fluorescence change, negative = quenching. 280,000 compounds, 0.29% hits; active means well fitted curve in either direction with a large enough effect; inconclusive means small, poorly fitted or top-dose-only effect; further: potency means the concentration at half of the fitted maximal effect
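Flags fluorescent or light-absorbing compounds by total fluorescence, S + 2P, at 555 nm excitation and 632 nm emission. Mixture: 20 nM Texas Red SRC2 peptide, 0.6 uM human TRb LBD, 1 uM T3, 5% DMSO; compound exposure 5 h at ambient temperature.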
Tau fluor counter – Counterscreen qHTS for Inhibitors of Tau Fibril Formation, Fluorescence Polarization | 280,000 compounds, 0.93% hits | tau K18 P301L Alexa594 fluorescence, heparin fibrillization | Potency, µM (series often up to 57.7 µM), without a hit: at the top dose activity change, negative = decrease | AID 1463, 2008; further: potency means the concentration at half of the fitted maximal effect; nearly all actives have a fitted effect of over 55% in size
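Human K18 P301L tau (15 uM unlabeled plus 0.24 uM Alexa 594-labeled, final) in 100 mM sodium acetate pH 7 was mixed with compound and 20 uM heparin and incubated 6 hr at 37 C.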
Tau fibril ThT – qHTS for Inhibitors of Tau Fibril Formation, Thioflavin T Binding; Microtubule-associated protein tau (Homo sapiens), P10636; recombinant tau K18 P301L (four-repeat tau fragment), heparin-induced fibrillization, ThT fluorescence; Potency, µM (series often up to 57.4 µM), for inactives: top-dose activity, negative = inhibition, usual class: inhibitors; 270,000 compounds, 2.1% hits; further: potency means the concentration at half of the fitted maximal effect; nearly all actives have a fitted effect of over 55% in size
Target sequence (P10636 561-689 P618L limits assumed): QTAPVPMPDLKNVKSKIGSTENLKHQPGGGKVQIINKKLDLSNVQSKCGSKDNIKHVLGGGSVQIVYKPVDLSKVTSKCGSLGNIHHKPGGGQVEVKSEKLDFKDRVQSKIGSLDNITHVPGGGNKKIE
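K18 P301L tau (15 uM + 0.24 uM Alexa 594-tagged), heparin 20 uM, NaOAc pH 7, 6 h 37 C; ThT 30 uM, 1 h RT, ex 450/em 510 nm.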
Tau fibril FP – qHTS for Inhibitors of Tau Fibril Formation, Fluorescence Polarization | Microtubule-associated protein tau (Homo sapiens), P10636 | Potency, µM (doses to about 57.7 µM), for the others: top-dose activity, negative = inhibition, hits mostly inhibitors | 280,000 compounds, 0.39% hits | K18 P301L tau heparin fibrillization, Alexa594 FP, 6 h; further: potency means the concentration at half of the fitted maximal effect; nearly all actives have a fitted effect of over 55% in size
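Compound effects on tau fibrillization are measured by Alexa 594 fluorescence polarization (ex 555, em 632 nm). K18 P301L tau is used at 15 uM with 0.24 uM labeled tracer, and 20 uM heparin induces aggregation over 6 hr at 37 C.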
TRb SRC2 PPI – qHTS for Inhibitors of the Interaction of Thyroid Hormone Receptor and Steroid Receptor Coregulator 2; Thyroid hormone receptor beta (Homo sapiens), P10828; TRbeta-SRC2 peptide binding, fluorescence polarization; receptor liganded with 1 µM T3; AID 1469, 2008; 280,000 compounds, 0.065% hits; Potency, µM (highest dose often 106 µM), for inactives: at the top dose activity change, negative = inhibition, hits mostly inhibitors;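 further: potency means the concentration at half of the fitted maximal effect; plate controls were bound peptide for no effect and peptide without receptor for full effect; nearly all actives have a fitted effect of over 50% in size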
Target sequence (P10828 whole entry, looked up): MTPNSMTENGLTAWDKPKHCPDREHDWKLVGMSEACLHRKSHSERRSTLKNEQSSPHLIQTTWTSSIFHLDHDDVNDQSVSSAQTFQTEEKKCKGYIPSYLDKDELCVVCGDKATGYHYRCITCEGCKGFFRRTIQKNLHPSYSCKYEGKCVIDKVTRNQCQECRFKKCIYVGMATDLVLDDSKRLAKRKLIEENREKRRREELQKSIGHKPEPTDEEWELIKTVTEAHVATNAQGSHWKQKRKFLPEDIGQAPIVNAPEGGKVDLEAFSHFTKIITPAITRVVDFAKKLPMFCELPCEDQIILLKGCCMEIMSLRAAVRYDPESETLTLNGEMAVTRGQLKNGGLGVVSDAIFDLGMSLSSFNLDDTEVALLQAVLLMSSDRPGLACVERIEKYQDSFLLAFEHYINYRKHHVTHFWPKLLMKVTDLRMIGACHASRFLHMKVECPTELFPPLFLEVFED
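Assay buffer: 20 mM Tris-HCl, 100 mM NaCl, 10% glycerol, 1 mM EDTA, 0.01% NP-40, 1 mM DTT, 1 uM T3, 5% DMSO; TRb LBD 0.6 uM, Texas Red SRC2 20 nM; FP after 5 hr.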
PNC inhibitor – High Content Assay for Compounds that inhibit the Assembly of the Perinucleolar Compartment | activity change (PNC), negative = inhibition, % at 10 µM | PC3M PTB-GFP, PNC prevalence imaging, 16 h; active compounds read low | 140,000 compounds, 3.1% hits;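 active means readout at or below -70, meaning at least 70% loss of cells showing the perinucleolar compartment, a nuclear body marking cancer cells; inconclusive means readout between -30 and a set limit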;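 further: plate controls were DMSO wells for no effect and camptothecin positive control wells for full effect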
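Read-out is percentage of cells bearing a perinucleolar compartment, from automated 20x imaging of fixed, Hoechst-stained PC3M PTB-GFP cells. Cells were seeded 4 h, then exposed 16 h to compound (23 nl of library stock) in duplicate plates.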
Numbers without * were called inactive; ? = inconclusive; nt = not tested or not shown; [ ] = dose if it differs, or a comment. Rows were chosen to be rich in hits. Some 4.6% of all compounds tested hit in one or more screens of this group. Unless noted, the call rests on the fitted dose curve; in most records, active means well fitted curve in the direction sought with a large enough effect; inconclusive means small, poorly fitted or top-dose-only effect, or another doubt; inactive means no such curve, though single readings can be large; an effect the other way counts as inactive or inconclusive. Unless noted, on the % scale 0 is the no-effect control and ±100 the full control effect.

SMILES	TexasRed fluor	Tau fluor counter	Tau fibril ThT	Tau fibril FP	TRb SRC2 PPI	PNC inhibitor
O=C(COC(=O)Cc1ccc(Br)cc1)NCC1CCCCC1	0.8%	-9.0%	-13.6%	1.8%	-0.3%	nt
Cc1ccc(NNS(=O)(=O)c2ccc(C)cc2)cc1	-1.1%	-16.3%	20µM*	?	0.1%	?
Cc1ccccc1NC(=O)CC1SCCNC1=O (stereo not given)	-5.6%	-1.6%	-10.9%	-10.2%	-6.6%	-91.5*
Cc1ccc2c(c1)NC(=O)c1cccnc1N2	-1.4%	-22.1%	?	9.4%	-0.4%	64.2
CCOc1ccccc1NC(=O)c1sc2nc(C)cc(C)c2c1N	1.6%	-14.4%	-7.1%	-2.3%	6.8%	nt
CCN1CCN(c2ccc(NC(=O)CCc3c(C)nc4c(-c5ccc(F)cc5)c(C)nn4c3C)cc2)CC1	0.3%	17.8µM*[quencher]	?	2.3%	0.3%	nt
Cc1c(C#N)c(O)n(CCO)c(=O)c1N=Nc1ccc(S(N)(=O)=O)cc1	-2.3%	-5.4%	12.6µM*	0.6%	1.9%	nt
Cc1ccccc1NC(=O)C12CC3CCC1(C)C3(C)CO2 (stereo not given)	-1.2%	-3.0%	-4.1%	1.5%	-6.5%	nt
CC(C)COC(=O)c1ccc2c(c1O)C(=O)c1ccccc1C2=O	-3.2%	?	12.6µM*	10.2%	-9.3%	?
CCOC(=O)C1CCCN(C(=O)COC(=O)C2=COCCO2)C1 (stereo not given)	-0.7%	2.9%	-13.3%	3.0%	-0.9%	49.4
CC(C)c1ccc(NC(=O)C(Cc2ccccc2)NS(=O)(=O)c2ccc3c(c2)CCC(=O)N3)cc1 (stereo not given)	-0.6%	?	-11.4%	-14.4%	-8.6%	nt
COC(=O)C1=C(N)Oc2cc(C)n(Cc3cccnc3)c(=O)c2C1c1ccccc1OC (stereo not given)	-3.5%	3.9%	-14.0%	-3.4%	-6.6%	-85.9*
CCOC(=O)c1[nH]n(-c2ccc(Cl)cc2)c(=O)c1C	1.0%	-6.5%	-6.0%	1.8%	-2.8%	-114.2*
CC(C)C(=O)NCCc1c[nH]c2ccccc12	-2.7%	-4.9%	-2.9%	-3.7%	-7.6%	-123.8*
CCc1nc(N[C@H](C(=O)O)C(C)C)c2oc3ccccc3c2n1	-3.0%	5.8%	2.6%	-1.8%	-1.9%	nt
O=C(NCCSCc1ccco1)Nc1cccc(Cl)c1	1.7%	-20.1%	0.9%	-9.7%	3.9%	-83.7*
CCOc1cc(/C=N/N=C2/NC(=O)C(CC(=O)O)S2)ccc1OCc1ccc(Cl)cc1Cl (stereo not given)	-6.1%	7.9%	?	-0.7%	8.9%	nt
Cc1ccc(S(C)(=O)=O)cc1S(=O)(=O)Nc1cccc(Cl)c1	-0.9%[53 µM]	6.3%	9.1%	4.0%	-4.7%[53 µM]	-112.4*
Cc1[nH]n(-c2ncc(-c3ccc(Cl)cc3)s2)c(=O)c1C(c1ccc(Cl)cc1)C(C#N)C#N (stereo not given)	-21.6%	?	11.2µM*	39.8µM*	3.8%	-25.5
O=C(O)c1cccc(NC2=C(N3CCOCC3)C(=O)c3ccccc3C2=O)c1	-1.7%	?	31.6µM*	?	-2.8%	nt
CCOC(=O)c1c(C)n(C)c2ccc(OC)c(NC(=O)CN3CCSCC3)c12	-4.3%	-5.9%	-13.1%	-3.5%	3.4%	-104.9*
Cc1cccc(NC(=O)c2nc[nH]c2C(=O)N[C@@H](Cc2ccccc2)C(=O)OCc2ccccc2)c1	-1.2%	?	?	11.2µM*	8.0%	nt
COc1ccc(Cl)cc1NC(=O)C1CCN(c2ncnc3c2nc2n3CCCCC2)CC1	2.6%	-11.2%	-9.2%	7.2%	-5.7%	nt
